Laboratory results published in PubChem BioAssay (NCI).
This is part of a sample that, as a whole, favours compounds with a hit. Of some 83,000 tested, about 20% had one in any assay.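 How to read the values: 0–100, growth inhibition (40 = 60% inhibited); 0, no net growth; -100 to 0, cell death (-40 = 40% of starting cells died; -100 = all dead).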 Activity calls are given as the source filed them. The calls were made as follows: active = growth percent below 10; inactive = the rest.

Tests used:
Assay in all cases: NCI-60 one-dose screen, 48 h (100 = growth as untreated, 0 = no growth, -100 = all killed)
Conditions in all cases: 10 µM
[1] = system: RPMI-8226 leukemia
[2] = system: OVCAR-8 ovarian
[3] = system: OVCAR-5 ovarian
[4] = system: OVCAR-4 ovarian
[5] = system: SK-OV-3 ovarian
[6] = system: IGROV1 ovarian
[7] = system: OVCAR-3 ovarian
[8] = system: HS 578T breast
[9] = system: NCI/ADR-RES ovarian
[10] = system: T-47D breast

Measured: growth

COc1cc(NC(=O)CCSc2nc3ccc(Cl)cc3c(=O)n2Cc2ccccc2)cc(OC)c1OC
inactive: [1] 42.5% | [2] 73.9% | [3] 88.8% | [4] 61.5% | [5] 82% | [6] 101% | [7] 93.4% | [8] 40.3% | [9] 84.3% | [10] 64.2%

COc1cc(Nc2ncnc(Nc3ccc4c(n3)NC(=O)C(C)(C)O4)n2)cc(OC)c1OC
inactive: [1] 20.6% | [2] 24.1% | [3] 29.3% | [4] 39.8% | [7] 35.9% | [9] 34.2% | [10] 34.5%
active: [5] -19.6% | [6] -46.1% | [8] -20.4%

O=C(O)c1ccc(Cl)cc1Nc1ccc(F)cc1
active: [7] 6.97%
inactive: [1] 88.6% | [2] 74.1% | [3] 81% | [4] 38% | [5] 70.9% | [6] 119% | [8] 94.3% | [9] 91.3% | [10] 78.7%

COc1ccc(-c2nsc3c2NC(=O)CC3c2ccc(F)cc2)cc1 (stereo not given)
active: [9] 5.04%
inactive: [1] 39.6% | [2] 46.1% | [3] 40.3% | [4] 90.8% | [5] 35.2% | [6] 56.2% | [7] 23.9% | [8] 66.6% | [10] 22.2%

O=c1oc2cc(OS(=O)(=O)c3ccccc3)ccc2c2c1CCCCC2
inactive: [1] 23.4% | [2] 60.4% | [3] 83% | [4] 53.7% | [5] 84.3% | [6] 83.4% | [7] 81.5% | [8] 75.6% | [9] 56% | [10] 24.8%

CC(=O)c1cc(Br)ccc1O
inactive: [1] 105% | [2] 112% | [3] 92.3% | [4] 105% | [5] 126% | [6] 136% | [7] 118% | [8] 108% | [9] 107% | [10] 114%

Cc1ccc(C(=O)N2C/C(=C/c3ccccc3)C(=O)/C(=C/c3ccccc3)C2)cc1
inactive: [2] 48.7% | [3] 105% | [4] 75.3% | [5] 78.9% | [6] 69.1% | [7] 57.9% | [9] 66.1% | [10] 61.8%
active: [1] -23.1% | [8] 9.99%

C#Cc1ccc(-n2c(/C=C/c3ccc(C(F)(F)F)cc3)nc3ncccc3c2=O)cc1
active: [1] -9.89% | [4] -42.6% | [7] -8.86%
inactive: [2] 17.2% | [3] 68.8% | [5] 54.1% | [6] 34% | [8] 72.4% | [9] 29.3% | [10] 35.4%

Cc1cccc(C)c1NC(=O)c1sc2nc3c(cc2c1N)C(=O)CCC3
inactive: [1] 96% | [2] 97.9% | [3] 97.6% | [4] 101% | [5] 22.5% | [6] 89.4% | [7] 100% | [8] 93.2% | [9] 87.6% | [10] 92.8%

Cc1nc2c(c(=O)[nH]1)OCN(Cc1ccccc1)C2
inactive: [1] 101% | [2] 99.1% | [3] 109% | [4] 96.1% | [5] 93.7% | [6] 100% | [7] 103% | [8] 109% | [9] 107% | [10] 97.8%

COc1ccc(/C=C2/CN(C(=O)c3ccc(C)cc3)C/C(=C\c3ccc(OC)cc3)C2=O)cc1
active: [1] -6.11%
inactive: [2] 88.9% | [3] 109% | [4] 83.8% | [5] 99.1% | [6] 89.8% | [7] 90.7% | [8] 92% | [9] 86.7% | [10] 69.3%

CCN(CC)CCCC(C)Nc1ccc2ccc(Cl)cc2n1 (stereo not given)
inactive: [1] 97.3% | [2] 94.4% | [3] 102% | [4] 116% | [5] 104% | [6] 101% | [7] 97.8% | [8] 90.8% | [9] 98% | [10] 93.1%

CC(=O)/C(=C/c1ccccc1)C(=O)CC(C)C
inactive: [1] 18.4% | [2] 75.2% | [3] 93.9% | [4] 103% | [5] 106% | [6] 98.8% | [7] 75.1% | [8] 89.6% | [9] 93.5% | [10] 107%

c1ccc(CP(Cc2ccccc2)c2ccccc2)cc1
inactive: [1] 92.7% | [2] 94.8% | [3] 102% | [4] 113% | [5] 100% | [6] 78.6% | [7] 112% | [8] 117% | [9] 101% | [10] 116%

COc1ccc(-c2ccc3cc(C(=O)Nc4ccc(O)c(C(=O)/C=C/c5cc(OC)c(OC)c(OC)c5)c4)ccc3c2)cc1
inactive: [1] 60.2% | [2] 84.9% | [3] 108% | [4] 94.5% | [5] 109% | [6] 89.6% | [7] 100% | [8] 102% | [9] 95.4% | [10] 85.5%

COc1cc2cc3c(nc2cc1OC)CCN3Cc1ccc(NC(=O)Nc2cc(C(F)(F)F)cc(C(F)(F)F)c2)cc1
inactive: [1] 54.2% | [2] 61.7% | [3] 92.6% | [4] 80.5% | [5] 95.2% | [6] 84.3% | [7] 51.6% | [8] 77.4% | [9] 60.5% | [10] 71.5%

COc1cc(NC(=O)c2sc3nc4c(cc3c2N)C(O)CCC4)cc(OC)c1 (stereo not given)
inactive: [1] 88.2% | [2] 97.5% | [3] 100% | [4] 96.6% | [5] 97.4% | [6] 85.7% | [7] 95.3% | [8] 106% | [9] 87.3% | [10] 90.8%

CC1CC(=O)OC(C)C1 (stereo not given)
inactive: [1] 104% | [2] 104% | [3] 105% | [4] 97.6% | [5] 101% | [6] 107% | [7] 116% | [8] 112% | [9] 112% | [10] 107%

COc1ccc(-c2nc(-c3nc4ccc(Cl)cc4[nH]3)c3ccccn23)cc1
active: [2] -27.1% | [4] -77% | [5] -47.8% | [7] 8.15% | [8] -19.3%
inactive: [1] 49.3% | [3] 82.5% | [6] 84.8% | [9] 33.6% | [10] 64.7%

O=C1OCC2=C1C(c1ccc(Cl)c(Cl)c1)c1cc3c(cc1N2CCO)OCCO3 (stereo not given)
active: [7] -53.7% | [8] -13.3% | [9] 3.69%
inactive: [1] 18.7% | [2] 27.7% | [3] 34.3% | [4] 55.7% | [5] 29.5% | [6] 34.6% | [10] 62.2%

Cc1ccc(-c2n[nH]c(=O)c3noc(-c4ccc(C)cc4)c23)cc1
active: [7] -13.3%
inactive: [1] 11.8% | [2] 43.3% | [3] 66.2% | [4] 59.4% | [5] 21.4% | [6] 53.5% | [8] 21.9% | [9] 32.5% | [10] 28.6%

Cc1ccc(NC(=O)Nc2cccnc2)cc1NC(=O)Nc1cccnc1
inactive: [1] 42.9% | [2] 73.8% | [3] 110% | [4] 77.7% | [5] 101% | [6] 68.5% | [7] 93.2% | [8] 95.7% | [9] 87.6% | [10] 58%

Cc1cc(C)c2c(n1)sc1c(Nc3ccc(Cl)cc3)ncnc12
inactive: [1] 23.7% | [3] 29% | [4] 84.4% | [5] 35.2% | [6] 70.8% | [7] 33.3% | [8] 76.5% | [9] 15.1% | [10] 23.4%
active: [2] 4.06%

COc1ccc(-c2nc3ncccn3c2-c2nnc(-c3ccsc3C)o2)cc1
inactive: [1] 86.9% | [2] 25.2% | [3] 102% | [4] 25.7% | [5] 54.4% | [6] 94.7% | [7] 55.4% | [8] 56.4% | [9] 61.1% | [10] 92.1%

COc1ccc(/C=C/C(C)=N/OCC(=O)O)cc1
inactive: [1] 102% | [2] 105% | [3] 109% | [4] 106% | [5] 101% | [6] 106% | [7] 113% | [8] 113% | [9] 106% | [10] 93.5%

COc1cc(-c2nc(Nc3nc4ccccc4s3)[nH]c(=O)c2C#N)cc(OC)c1O
inactive: [1] 89.9% | [2] 99% | [3] 109% | [4] 109% | [5] 108% | [6] 128% | [7] 104% | [8] 107% | [9] 111% | [10] 102%

C/C(N)=C(\C#N)C(=O)c1ccccc1
inactive: [1] 99.2% | [2] 103% | [3] 97.9% | [4] 104% | [5] 99.5% | [6] 101% | [7] 112% | [8] 111% | [9] 105% | [10] 94.1%
